# Results published in PubChem BioAssay (NCATS).
# Records with an inconclusive call do not appear. Where a call stands in place of a potency, no number is given. A number with no mark means an inactive call. Activity calls are given as the source filed them. The call rests on the fitted dose curve; in most records, active means well fitted cell-killing curve with a large enough effect; inconclusive means small, poorly fitted or top-dose-only effect, or effect the other way; inactive means flat fitted curve, though single readings scatter.
# Test system: Tov112D
# Assay: Primary qHTS to identify gynecologic anti-cancer compounds using libraries of approved drugs and bioactive compounds (AID 1345084); further: nearly all actives have a fitted effect of over 55% in size
# Conditions: Gynecologic cancer cell panel viability, ATPlite luminescence, 48 h; series mostly up to 57.5 µM
# Summary of the method: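 Five-concentration response, 48 h; readout is ATP-driven luciferase luminescence.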
# Potency means the concentration at half of the fitted maximal effect.
SMILES,Potency,"activity change, negative = cytotoxicity"
CN1CCN(S(=O)(=O)c2ccc(-c3cnc(N)c(C(=O)Nc4cccnc4)n3)cc2)CC1,inactive,–
COc1cc(CCc2cc(NC(=O)c3ccc(N4CC(C)NC(C)C4)cc3)n[nH]2)cc(OC)c1 (centres undefined),inactive,–
C[C@H](Oc1cc(-c2cnn(C3CCNCC3)c2)cnc1N)c1c(Cl)ccc(F)c1Cl,inactive,–
Cn1cc(-c2ccc(S(=O)(=O)n3ccc(/C=C/C(=O)Nc4ccccc4N)c3)cc2)cn1,4.47 µM (active),–
CC(=O)O[C@@]12CO[C@@H]1C[C@H](O)[C@@]1(C)C(=O)[C@H](O)C3=C(C)[C@@H](OC(=O)[C@H](O)[C@@H](NC(=O)OC(C)(C)C)c4ccccc4)C[C@@](O)([C@@H](OC(=O)c4ccccc4)C12)C3(C)C (some centres undefined),inactive,–
COc1cc2ncc(-c3ccccc3)nc2cc1OC,inactive,–
N#C/C(=C1\Nc2ccccc2S1)c1ccnc(NCCc2cccnc2)n1,inactive,–
O=C(Nc1ccc(N2C(=O)[C@@H]3[C@H](C2=O)[C@@H]2C=C[C@H]3C2)c(Cl)c1)c1ccccn1,inactive,–
N#Cc1ccc(O[C@@H]2c3ccccc3C[C@H]2N2CCC[C@@H](N)C2)c(Cl)c1,inactive,–
O=C(Nc1nc2cc(C(F)(F)F)cc(NC3CC3)n2n1)c1cccnc1,7.94 µM (active),–
Cc1cc(C(C)Nc2ccccc2C(=O)O)c2nc(N3CCOCC3)cc(=O)n2c1 (centres undefined),inactive,–
C=C1C(=O)O[C@@H]2C3C(=C(C)[C@@H](O)[C@@H](OC(=O)/C(=C/C)COC(C)=O)[C@@H]12)C(=O)[C@H]1O[C@@]31C (some centres undefined),12.6 µM (active),–
CCn1c(=O)c(-c2ccc(Cl)cc2Cl)cc2cnc(Nc3ccc(N4CCNCC4)c(F)c3)nc21,inactive,–
C=C(C=O)[C@]1(O)C[C@@]2(C)C(=CC1=O)C=C[C@H](OC(=O)/C=C/C=C/[C@H](C)CC)[C@@H]2C,inactive,–
CO[C@H]1[C@@H](O)[C@H](O[C@H]2CC[C@@]3(C)C(CCC4C3CC[C@]35COC6(COC(=O)C6)C3CCC45O)C2)O[C@@H](C)[C@@H]1OC1OC(CO)C(OC2OC(CO)C(O)C(O)C2O)C(O)C1O (some centres undefined),2.82 µM (active),–
C=CC(=O)Nc1cc(-n2c(=O)ccc3cnc4ccc(-c5ccc(NS(C)(=O)=O)cc5)cc4c32)ccc1C,inactive,–
CCCC(CCC)C(=O)Nc1ccn([C@@H]2O[C@H](CO)[C@@H](O)C2(F)F)c(=O)n1,10 µM (active),–
Cn1cc(-c2cnn3c(N)c(Br)c(C4CCCNC4)nc23)cn1 (centres undefined),inactive,–
C/C(=N\N=C(N)N)c1cc(NC(=O)CCCCCCCCC(=O)Nc2cc(/C(C)=N/N=C(N)N)cc(/C(C)=N/N=C(N)N)c2)cc(/C(C)=N/N=C(N)N)c1,inactive,–
N#Cc1cc(CN2CCC(Nc3ncnc4sc(Cl)cc34)CC2)ccc1F,inactive,–

SMILES,Potency,"activity change, negative = cytotoxicity"
Cn1cc(-c2cnn3c(N)c(Br)c([C@@H]4CCCNC4)nc23)cn1,inactive,–
O=c1nc(-c2ccccn2)sc2ccccc12,inactive,–
C=C1C(=O)OC2/C=C(\C)CC3C=C(CC/C=C(\C)CCC12)C(=O)O3 (centres undefined),inactive,–
CCn1c(-c2nonc2N)nc2c(C#CC(C)(C)O)ncc(OCC3CCCNC3)c21 (centres undefined),inactive,–
COc1cc2nc(N3CCN(C(=O)c4ccco4)C4CCCCC43)nc(N)c2cc1OC (centres undefined),inactive,–
C=C1C(=O)O[C@H]2C[C@@H](C)[C@@H]3CCC(=O)[C@@]3(C)C[C@H]12,inactive,–
C/C=C(\C)C(=O)O[C@H]1C=C(CO)C(=O)[C@H](OC(C)=O)[C@H]1C(C)C,inactive,–
COc1ccccc1S(=O)(=O)Nc1ccc2c(c1)CN(C)C(=O)N2,inactive,–
C[C@H]1[C@H](/C=C/c2ccc(-c3ccccc3C#N)cn2)[C@@H]2[C@@H](C)OC(=O)[C@@H]2C[C@@H]1C,20 µM (active),–
Cc1ccc(NC(=O)C(C)C)cc1C1CCN(Cc2ccc(Oc3ccc(F)c(F)c3)cc2)CC1,inactive,–
COc1cc(F)c(F)c(Nc2ccc(I)cc2F)c1NS(=O)(=O)C1(CC(O)CO)CC1 (centres undefined),inactive,–
C=CC(=O)N1CCCC(n2nc(-c3ccc(Oc4ccccc4)cc3)c3c(N)ncnc32)C1 (centres undefined),inactive,–
C=C1CO[C@@]2(O[C@H]3CC4C5CC=C6C[C@@H](O)C[C@@H](O[C@@H]7OC[C@H](O)[C@H](O[C@@H]8OC[C@@H](O)[C@H](O)[C@H]8O)[C@H]7O[C@@H]7O[C@@H](C)[C@H](OC(C)=O)[C@@H](OC(C)=O)[C@H]7OC(C)=O)[C@]6(C)C5CC[C@]4(C)[C@@H]3[C@@H]2C)[C@@H](O)[C@H]1OC1OC(C)C(O)C(O)C1O (some centres undefined),3.55 µM (active),–
C/C1=C\CCC2=CC(OC2=O)C(C)(C)/C=C/C1=O (centres undefined),inactive,–
C/C=C(/C)C(=O)O[C@H]1[C@H](OC(=O)/C(C)=C\C)[C@@]23C(CC1(C)C)[C@]1(CCC4[C@@]5(C)CC[C@H](O[C@@H]6O[C@H](C(=O)O)[C@@H](O)[C@H](O[C@@H]7O[C@H](CO)[C@H](O)[C@H](O)[C@H]7O[C@@H]7O[C@@H](C)[C@H](O)[C@@H](O)[C@H]7O[C@@H]7OC[C@@H](O)[C@H](O)[C@H]7O)[C@H]6O[C@@H]6O[C@H](CO)[C@H](O)[C@H](O)[C@H]6O)C(C)(C)C5CC[C@@]4(C)[C@]1(C)C[C@H]2O)O[C@H]3O (some centres undefined),–,-22.5% [at 6.55 µM]
CC(=O)Nc1nc(C)c(-c2nc(N3CCCC(O)C3)no2)s1 (centres undefined),inactive,–
Oc1cccc(C2NC(=S)Nc3cccc(F)c32)c1 (centres undefined),10 µM (active),–
C[C@@H]1O[C@@H](O[C@H]2[C@H](OC(=O)[C@]34CCC(C)(C)C[C@H]3C3=CCC5[C@@]6(C)C[C@H](O)[C@H](O[C@@H]7O[C@H](CO)[C@@H](O)[C@H](O)[C@H]7O)[C@](CO)(C(=O)O)C6CC[C@@]5(C)[C@]3(C)C[C@H]4O)OC[C@H](O)[C@@H]2O)[C@H](O)[C@H](O)[C@H]1O[C@@H]1OC[C@@H](O)[C@H](O[C@@H]2OC[C@](O)(CO)[C@H]2O)[C@H]1O (some centres undefined),1.41 µM (active),–
C=C1/C(=C/C=C2\CCC[C@]3(C)[C@@H]([C@H](C)CC[C@@H](O)C(C)(C)O)CC[C@@H]23)C[C@@H](O)C[C@@H]1O,inactive,–
